According to PubChem BioAssay AID977607 (Broad Institute, 2014):
Out of some 1,500 compounds screened, about 460 (31%) were called active. Another 1% or so got no clear call; they are omitted.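 How the source made its calls: active means curve reaches 40% activation over neutral controls at an AC40 no higher than the top valid tested concentration; inconclusive means no clear call, values can overlap the other calls; inactive means signal moving opposite to the expected increase, and the rest.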 Only a sample is shown. Entries with a potency or affinity are not part of this list.

assay: GLuc-reported insulin release enhancers, glucose-stimulated beta cells – cell-based, INS-1E, Gaussia luciferase, luminescence, cherry-pick, set 2, dose response (AID 977607); conditions: INS-1E GLuc insulin secretion reporter, 2-3 h, hits give high values; at 35 µM, 100% = signal doubled over neutral wells unless noted;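 further: 0% = median of the plate neutral control wells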

Max activation, inactive:
CNS(=O)(=O)c1ccc2c3c(cccc13)C(=O)N2 19.7%
CC(=O)Nc1cccc(-n2c(=O)n(Cc3ccccc3)c(=O)c3[nH]cnc32)c1 18.8% [at 1.2 µM, 100% = signal doubled over neutral wells]
N#CCCCc1cc2ccccc2cn1 -14.5% [at 0.046 µM, 100% = signal doubled over neutral wells]
COc1cc(/C=N/Nc2cc(C)nc(NS(=O)(=O)c3ccc(C)cc3)n2)ccc1O 36.9% [at 3.8 µM, 100% = signal doubled over neutral wells]
COc1cc(/C=N/NC(=O)CNC(=O)c2cccs2)ccc1O -23.7% [at 0.015 µM, 100% = signal doubled over neutral wells]
COc1ccc(/C=N/NC(=O)Cn2cnc3ccccc3c2=O)cc1OC 23.7% [at 11 µM, 100% = signal doubled over neutral wells]
CCNc1nc(CC)nc2c1oc1ccccc12 -18.9% [at 0.015 µM, 100% = signal doubled over neutral wells]
Cc1cccc(-n2c(C)c(C)c3c(N)ncnc32)c1 29.8%
N#CCc1nn2c(-c3ccccc3)ccnc2c1C#N -20% [at 0.015 µM, 100% = signal doubled over neutral wells]
COc1ccc(/C=C/c2nc(C#N)c(NCCN(C)C)o2)cc1OC -15.9% [at 0.42 µM, 100% = signal doubled over neutral wells]
CCOCC(=O)Nc1c(C(=O)OCC)oc2ccccc12 28.8% [at 3.8 µM, 100% = signal doubled over neutral wells]
Nc1[nH]c(C(=O)c2ccccc2)c(-c2ccncc2)c1C(=O)NCc1cccc2ccccc12 -29.2%
C[C@@H]1CN([C@H](C)CO)C(=O)c2cc(C3=CCCCC3)cnc2O[C@H]1CN(C)C(=O)CN1CCOCC1 -24.7% [at 0.005 µM, 100% = signal doubled over neutral wells]
O=C(c1cccs1)N(Cc1ccc(Cl)cc1)C1CCS(=O)(=O)C1 (centres undefined) 21.3%
O=C(c1cccs1)N(Cc1cccc(F)c1)C1CCS(=O)(=O)C1 (centres undefined) 26.2% [at 0.005 µM, 100% = signal doubled over neutral wells]
CCOC(=O)C1=NN(C(=O)Nc2cccc(C(F)(F)F)c2)C2C(=O)N(c3cccc(C(F)(F)F)c3)C(=O)C12 (centres undefined) 17.3% [at 3.8 µM, 100% = signal doubled over neutral wells]
N#Cc1ccc(-c2ccc3c(c2)[C@@H]2[C@@H](CCN2C(=O)C2CCCC2)[C@@H](CO)N3)cc1 -29.6%
O=C(CCn1nc(-c2ccc(Cl)cc2)ccc1=O)NCCCN1CCCCCC1 -17.5% [at 0.005 µM, 100% = signal doubled over neutral wells]
CC(C)(C)C1=Nn2c(nnc2C2CCCCC2)SC1 27% [at 11 µM, 100% = signal doubled over neutral wells]
C=CCNc1cc(C)oc(=O)c1C(=O)CCC -21.1% [at 0.015 µM, 100% = signal doubled over neutral wells]
CCN1CCN(CCCNC(=O)c2ccc3c(c2)N(Cc2ccccc2)CCS3)CC1 -25.6% [at 11 µM, 100% = signal doubled over neutral wells]
CCOC(=O)c1sc2nc(C)[nH]c(=O)c2c1C 8.29% [at 0.135 µM, 100% = signal doubled over neutral wells]
CCCCc1nc(N)c(C#N)c(-c2ccco2)c1CCC 35.2%
COc1ccc(CCNC(=O)CCCc2nnc3n(C)c(=O)c4sccc4n23)cc1OC -17.7% [at 0.0016 µM, 100% = signal doubled over neutral wells]
COc1ccc(CCNC(=O)CCC(=O)c2cccs2)cc1OC 35.6% [at 1.2 µM, 100% = signal doubled over neutral wells]
COc1ccc(-n2c3c(c(=O)[nH]c2=O)C(NS(=O)(=O)c2ccc(Cl)cc2)(C(F)(F)F)C(=O)N3)cc1 (centres undefined) -27.1% [at 0.015 µM, 100% = signal doubled over neutral wells]
N#Cc1cnn2c(C(F)(F)F)cc(-c3ccccc3)nc12 -14.3% [at 0.0016 µM, 100% = signal doubled over neutral wells]
Cc1cc(C)c(CSc2nnnn2-c2ccc(C(=O)O)cc2)c(C)c1 -11.8% [at 1.2 µM, 100% = signal doubled over neutral wells]
O=C(c1cccnc1)N(Cc1ccccc1)c1ccccc1 25.1%
CCCNC(=O)C1(C)CCCN(Cc2cccn2C)C1 (centres undefined) -16.6% [at 3.8 µM, 100% = signal doubled over neutral wells]
CC(=O)Nc1ccc(Cl)c(-c2nc3ncccc3o2)c1 24% [at 0.005 µM, 100% = signal doubled over neutral wells]
CC(C)CCN(CC(=O)NCc1ccc(F)cc1)S(=O)(=O)c1ccccc1F -38.5% [at 11 µM, 100% = signal doubled over neutral wells]
CCOc1nc(NC(=O)NS(=O)(=O)Oc2ccccc2Cl)nc(-c2ccccc2)n1 -20.8% [at 0.0016 µM, 100% = signal doubled over neutral wells]
CC1Oc2ccccc2N(Cc2cccc(F)c2)C1=O (centres undefined) -13.7% [at 0.005 µM, 100% = signal doubled over neutral wells]
Cc1ccc(-c2ccc([C@@H]3[C@@H]4CN(Cc5ccccc5F)C[C@H]3N4)cc2)cc1 26.7% [at 0.42 µM, 100% = signal doubled over neutral wells]
O=C(NC1CCCC1)C(C1CC1)n1c(-c2ccccn2)nc2ccccc21 (centres undefined) -23.1% [at 0.135 µM, 100% = signal doubled over neutral wells]
CC(C)C(C(=O)NCc1ccco1)N(CC1CCCO1)C(=O)CNS(=O)(=O)c1ccc(F)cc1 (centres undefined) -14.9% [at 11 µM, 100% = signal doubled over neutral wells]
CCSc1ncnc2sc3c(c12)CCC3 31.4%
COc1ccccc1-c1cnc2c(Nc3cccc(OC(F)(F)C(F)F)c3)nccn12 -17.8% [at 11 µM, 100% = signal doubled over neutral wells]
Cc1cccc(CN2C(=O)CSc3ccc(C(=O)NC4CC4)cc32)c1 41% [at 0.135 µM, 100% = signal doubled over neutral wells]
Cc1cc(NCc2ccccn2)nc2ccccc12 -14.9% [at 0.005 µM, 100% = signal doubled over neutral wells]
CCOc1ccc(CCNC(=O)c2cc(C)on2)cc1OCC -13.4% [at 0.135 µM, 100% = signal doubled over neutral wells]
O=C(CN1C(=O)NC(Cc2c[nH]c3ccccc23)C1=O)NCCc1ccccc1 (centres undefined) 21% [at 11 µM, 100% = signal doubled over neutral wells]
COc1ccc(CCn2nnc(-c3ccc(NC(C)=O)c(Cl)c3)n2)cc1 -24.6% [at 11 µM, 100% = signal doubled over neutral wells]
COc1ccc(C2CC(=O)C(c3ccc(C)cc3)=CN2Cc2ccccc2)cc1 (centres undefined) -26.2%
COc1ccc2nc(CCN(C)C(=O)C3CCC(=O)N(Cc4cccc(F)c4)C3)[nH]c2c1 (centres undefined) -20.4%
COc1cccc(-c2ccc3c(c2)N(Cc2cccc(F)c2)C(=O)C(C)S3)c1 (centres undefined) -26.7% [at 11 µM, 100% = signal doubled over neutral wells]
O=c1c2sccc2n(Cc2cccc(F)c2)c(=O)n1-c1ccc(F)cc1 -14.5% [at 0.005 µM, 100% = signal doubled over neutral wells]
CN(C(=O)c1ccc(C#N)cc1)c1nnc(-c2cnccn2)s1 -16.1% [at 0.42 µM, 100% = signal doubled over neutral wells]
Cc1cc(C)n(CC(=O)n2c3ccccc3c3ccccc32)n1 20.6%
CN[C@H]1C[C@@H](c2ccccc2)N(C(C)=O)C[C@H]1CO -14% [at 0.135 µM, 100% = signal doubled over neutral wells]
COC(=O)c1ccc(C)c(-n2c(=O)n(Cc3ccccc3)c(=O)c3[nH]cnc32)c1 -20.8% [at 0.005 µM, 100% = signal doubled over neutral wells]
CC1CN(Cc2ccccc2)C(=S)NC1=O (centres undefined) -25.1% [at 3.8 µM, 100% = signal doubled over neutral wells]
Cc1c(C=O)c2ccccn2c1C(=O)c1ccc(F)cc1 -14.1% [at 0.0016 µM, 100% = signal doubled over neutral wells]
